These results are taken from PubChem BioAssay (NCATS).

Results filed as inconclusive are left out. Entries that show only a call come without a potency. Activity calls are given as the source filed them. The call rests on the fitted dose curve; in most records, active means well fitted inhibition curve with a large enough effect; inconclusive means small, poorly fitted or top-dose-only effect; inactive means no such curve, though single readings can be large or run the other way.
Potency means the concentration at half of the fitted maximal effect.

This assay has as its system Zika virus NS2B-NS3 protease (linked construct). In words: Primary screen NINDS Rhodamine qHTS for Zika virus inhibitors (AID 1347160). Further: nearly all actives have a fitted effect of over 55% in size. To be noted: purified NS2B-NS3 protease, Rhodamine110 substrate fluorescence; series mostly up to 57.1 µM. The procedure, abridged:
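In 10 mM Tris-HCl pH 8.0 containing 0.01% Tween 20, linked NS2B-NS3 protease (25 nM final) is exposed to test compounds for 15 min. Cleavage of 1.5 microM Rhodamine110 substrate is tracked by fluorescence over 15 min.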
On the technique in general: qHTS replaces the single test concentration by a dilution series.
In the case of `C/C=C/C=C/C(CC(=O)O)Nc1ccc(C=O)cc1` (stereo not given), the Potency is 49.3 µM (active). For `Cn1ccnc1CCOC(c1cc2nccc(C(=O)O)c2[nH]1)c1ccccc1Cl` (stereo not given), the Potency result was “inactive”. Same read-out and setting: the value for `CN1C(=O)c2ccccc2NC(=O)[C@]12O[C@@H]2c1cccc(O)c1` was “inactive”; that for `CCOc1nc2cccc(C(=O)O)c2n1Cc1ccc(-c2ccccc2-c2noc(=O)[nH]2)cc1` was “inactive”. Still for that read-out and setting: the same measure for `C[C@@H]1O[C@@H](O[C@H]2[C@H](O)[C@@H](C(=O)O)O[C@@H](O[C@H]3CC[C@@]4(C)C(CC[C@]5(C)C4CC=C4C6CC(C)(C)CC[C@]6(C(=O)O)CC[C@]45C)C3(C)C)[C@@H]2O[C@@H]2O[C@H](CO)[C@@H](O)[C@H](O)[C@H]2O)[C@H](O)[C@H](O)[C@H]1O` (stereo not given in full): “inactive”; for `CC12CC34C=CC(=O)C(C)(CCC(=O)O)C3C(CC1C4)O2` (stereo not given): “inactive”. Turning to `C=C1[C@@H]2[C@H]3OC(=O)C(=C)[C@@H]3CC[C@@](C)(O)[C@@H]2C[C@@H]1O[C@@H]1O[C@H](CO)[C@@H](O)[C@H](O)[C@H]1O`, the Potency result was “inactive”. On the same count and under the same terms, the value for `CC1(C)CC2C(C1)C1(C)CCC13OC3(CO)C2O` (stereo not given) was “inactive”. Same read-out and setting: the same measure for `NC(=O)c1cccc(-c2cc(O)cc(OC(=O)NC3CCCCC3)c2)c1`: “inactive”; for `CC(C)CC(=O)OC[C@H]1O[C@@](COC(=O)CC(C)C)(O[C@H]2O[C@H](CO)[C@@H](O)[C@H](O)[C@H]2O)[C@@H](OC(=O)CC(C)C)[C@@H]1OC(=O)CC(C)C`: “inactive”; for `CCC(C)/C=C(C)/C=C/C1=CC2=C(Cl)C(=O)C(C)(OC(C)=O)C(=O)C2=CN1CCCC(=O)O` (stereo not given): “inactive”. On the same count and under the same terms, the same measure for `COC(=O)C1C(c2ccc(O)cc2)C(C(=O)OC)C1c1ccc(O)cc1` (stereo not given): “inactive”. Take `C[C@@H]1O[C@@H](O[C@H]2[C@H](O[C@H]3[C@H](O[C@H]4CC[C@@]5(C)C(CC[C@]6(C)C5CC=C5[C@@H]7CC(C)(C(=O)O)C[C@@H](O)[C@]7(C)CC[C@]56C)[C@@]4(C)CO)O[C@H](C(=O)O)[C@@H](O)[C@@H]3O)O[C@H](CO)[C@H](O)[C@@H]2O)[C@H](O)[C@H](O)[C@H]1O` (stereo not given in full): the Potency result was “inactive”. Still for that read-out and setting: the same measure for `CC1CCC2C(C)(C)C(O)CCC2(C)C12Cc1c(O)cc3c(c1O2)CN=C3N` (stereo not given): “inactive”; for `CC1=CC(=O)C2C(C)(C)CCCC2(C)C12CCC1(COC(=O)C1)O2` (stereo not given): “inactive”.

As to `C=C1C[C@]23C[C@H]1CC[C@H]2[C@]1(C)CCC[C@@]2(CO)C(=O)O[C@H]([C@H]21)[C@@H]3O`, the Potency entry was “inactive”. The same measure, in the same setting: the value for `CC1(C)CC[C@]2(C(=O)O)CC[C@]3(C)C(=CCC4[C@@]5(C)CCC(O[C@@H]6OC[C@H](O)[C@H](O)[C@H]6O[C@@H]6O[C@H](CO)[C@@H](O)[C@H](O)[C@H]6O)[C@@](C)(CO)C5CC[C@]43C)[C@@H]2C1` (stereo not given in full) was “inactive”; that for `CC(c1c[nH]c2ccccc12)C(O)C(=O)O` (stereo not given) was “inactive”; that for `CCNC(=O)[C@@H]1CCCN1C(=O)[C@H](CCCN=C(N)N)NC(=O)[C@H](CC(C)C)NC(=O)[C@@H](C)NC(=O)[C@H](Cc1ccc(O)cc1)NC(=O)[C@H](CO)NC(=O)[C@H](Cc1c[nH]c2ccccc12)NC(=O)[C@H](Cc1cnc[nH]1)NC(=O)[C@@H]1CCC(=O)N1` was “inactive”. Same read-out and setting: the value for `CC(C)(OC1OC(CO)C(O)C(O)C1O)C1CCC(O)(CO)C2CC(O)C(C)(O)C2C1` (stereo not given) was “inactive”. Turning to `CC(=O)c1cnc2ccc(-c3cc(Cl)c(O)c(Cl)c3)nc2c1NC1CCC(CN(C)C)CC1` (stereo not given), the outcome was “inactive; activator [at 10.7 µM]”. On to `COC1CCCC/C(C)=C/C2C=C(C)C(C)C3C(CC(C)C)NC(=O)C23C(=O)C1` (stereo not given), for which the Potency entry was “inactive”. Same read-out and setting: the same measure for `Cn1c(=O)c2nc(/C=C/c3cccc(Cl)c3)n(C)c2n(C)c1=O`: “inactive”; for `CC[C@@H](c1ccc(F)c(F)c1)n1c(C(=O)OC)c(-c2ccno2)[nH]c1=S`: “inactive”; for `NS(=O)(=O)NCCNc1nonc1C(=Nc1ccc(F)c(Br)c1)NO`: “inactive”. Same read-out and setting: the value for `O=S(=O)(NC1CCNCC1)c1cc(S(=O)(=O)c2ccccc2)ccc1C(F)(F)F` was “inactive”.

As for `CC1(C)O[C@@]2(C)CC[C@@H]1C[C@@H]2OC1OC(CO)C(O)C(O)C1O` (stereo not given in full), the Potency was 11.2 µM (active). Still for that read-out and setting: the same measure for `COc1ccc(C[C@H](N)C(=O)N[C@H]2[C@@H](O)[C@H](n3cnc4c(N(C)C)ncnc43)O[C@@H]2CO)cc1`: “inactive”. Same read-out and setting: the same measure for `Cc1nn(C)c2c1C(c1ccc(C(F)(F)F)cc1)C(C#N)=C(N)O2` (stereo not given): “inactive”; for `C[C@]1(O)CC[C@@H]2C(C(=O)O)=CO[C@@H](O[C@@H]3O[C@H](COC(=O)c4ccc(O)cc4)[C@@H](O)[C@H](O)[C@H]3O)[C@@H]21`: “inactive”.
